# LASV entry inh = blocks Lassa virus binding to or entry into cells; 1.2% of 300,000 active; Potency, µM (series often up to 37.9 µM), without a hit: at the highest dose activity change, negative = inhibition, actives largely listed as inhibitors; AID 540256; Lassa virus pseudotype entry inhibition, cell reporter; calls by dose curve; tested in HEK293 cells; further: potency means the concentration at half of the fitted maximal effect; nearly all actives have a fitted effect of over 50% in size
# Vaccinia mCherry = vaccinia inhibition (mCherry reporter). Vaccinia virus mCherry reporter infection, fluorescence. Potency, µM (highest dose often 36.5 µM), inactives show at the highest dose activity change, negative = inhibition, usual class: inhibitors. 0.63% of 310,000 active. AID 720579; calls by dose curve; tested in A549 cells; further: potency means the concentration at half of the fitted maximal effect; nearly all actives have a fitted effect of over 35% in size
# MARV entry inh = inhibitors of Marburg virus binding or cell entry; Marburg virus pseudotyped entry inhibition, cell reporter; Potency, µM (doses to about 37.8 µM), for the others: at the top dose activity change, negative = inhibition, actives largely listed as inhibitors; 1.8% of 300,000 active; AID 540276; calls by dose curve; tested in HEK293 cells; further: potency means the concentration at half of the fitted maximal effect
# HCMV antiviral = inhibitors of human cytomegalovirus. HFF cells, HCMV-luciferase reporter, 72 h; hits give low values. activity change, negative = inhibition, % at 57.5 µM. 4.5% of 410,000 active; in the data active means activity change below about -60%; inconclusive means no clear call, values can overlap the other calls; inactive means above about -39%
#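 Compounds were evaluated in HFFs infected with an HCMV luciferase reporter virus (MOI 1 PFU/cell). Luciferase in lysates collected 72 h post infection served as the replication measure.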
# HCV inhibitor = HCV inhibition. AID 651820. Huh7.5.1 HCVcc-Cre infection, luciferase reporter, 44 h. 3.4% of 340,000 active. Potency, µM (titrated, usually from 41.8 µM), without a hit: at the top dose activity change, negative = inhibition, hits mostly inhibitors; active means well fitted inhibition curve with a large enough effect; inconclusive means small, poorly fitted or top-dose-only effect, or another doubt; inactive means no such curve, though single readings can be large or run the other way; further: potency means the concentration at half of the fitted maximal effect
#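 Seed cells (1,000/well) for 4 h; treat with compound and infect with HCVcc-Cre, moi about 0.5. Incubate 44 h, then detect luciferase activity.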
# Vaccinia Venus = vaccinia inhibition (Venus reporter). Vaccinia virus Venus reporter expression, fluorescence. Potency, µM (doses to about 36.5 µM), without a hit: at the top dose activity change, negative = inhibition, most hits filed as inhibitors. 0.46% of 330,000 active; calls by dose curve; tested in A549 cells; further: potency means the concentration at half of the fitted maximal effect; nearly all actives have a fitted effect of over 30% in size
# * = called active by the depositor; i = inactive; ? = inconclusive; . = no result shown; [ ] = dose if it differs, or a comment. The list is not random: actives were taken first. Their share in the collection is about 7.8%. On the % scale 0 is the no-effect control and ±100 the full control effect.
SMILES,LASV entry inh,Vaccinia mCherry,MARV entry inh,HCMV antiviral,HCV inhibitor,Vaccinia Venus
CN(C)c1ccc(/C=C/c2ccnc3c(Cl)ccc(Cl)c23)cc1,.,?,.,.,.,31%
COc1ccc(C2=NN(C(=O)CN3CCCCC3)C(c3ccc(C)cc3)C2)cc1 (stereo not given),-20%,-13%,?,-39,0%,-23%
O=C(Nc1ccc(NC(=O)c2ccco2)c(Cl)c1)c1ccccc1,.,i,.,18,-30%,?
Cc1cc(N2CCN(c3ccc(C(F)(F)F)cc3[N+](=O)[O-])CC2)c2ccccc2n1,.,.,.,-29,10µM*,.
Cc1nc2ccccc2nc1CN1CCOc2ccc(C3(O)CCN(c4ccccc4F)CC3)cc2C1,.,-15%,.,.,.,-9%
O=C(NNC(=O)c1cccc(O)c1)Nc1ccc([N+](=O)[O-])cc1,3%[46.1 µM],?,-3%[46.1 µM],-96*,-3%,-10%
Cc1nnc(SCC(=O)N2CCC(c3noc4ccc(F)cc34)CC2)s1,0%,.,5%,-70*,4%,.
O=C(Nc1cc(C(F)(F)F)ccc1F)C1Cc2c(-c3ccccc3Oc3ccccc3)ccnc2O1 (stereo not given),.,i,.,-27,.,-10%
CCCc1[nH]nc2c1C(c1ccccc1OC)C(C#N)=C(N)O2 (stereo not given),23%,-12%,3%,36,14%,-20%
CN1CCN(c2nc(-c3ccc(Br)cc3)nnc2-c2ccccc2)CC1,13%,?,-8%,35,?,-28%
O=C1CC(c2ccccc2)CC(O)=C1C=Nc1ccccc1 (stereo not given),?,-27%,20%[46.1 µM],0,23%,-19%
O=C1NC(=S)NC(=O)C1=Cc1cccc2cc3ccccc3cc12,.,?,.,-94*,10µM*,11µM*
C[C@@H](Oc1ccccc1)c1nnn(Cc2ccccc2)c1-c1c([C@@H](C)Oc2ccccc2)nnn1Cc1ccccc1,.,-8%,.,-72*,-21%,-21%
COc1ccc(CNc2nc3ccccc3n2CCN2CCCCC2)cc1,-9%[46.1 µM],-3%,?,-7,-20%,0%
COc1ccc(Nc2nc(N)nc(N)c2S(=O)(=O)c2ccccc2)cc1,-8%[46.1 µM],-11%,?,-16,.,-5%
COc1ccc2c(c1)c(CC(=O)OCC(=O)N(C)C)c(C)n2C(=O)c1ccc(Cl)cc1,?,8%,25µM*,-18,10%,14%
CC(=O)c1ccc(NC(=O)Nc2sc3nc4n(c(=O)c3c2C)CCC(C)CC4)cc1 (stereo not given),.,-10%,-24%[46.1 µM],10,.,-14%
c1cncc(Nc2nc(-c3cccs3)cs2)c1,16%,.,1%,157,3.2µM*,.
Cc1ccc(/C=C2\SC(=S)N(CCCC(=O)Nc3cccnc3)C2=O)cc1,?,-17%,?,.,0%,-3%
N/C(Cc1ccc(Cl)cc1)=N\OC(=O)Cc1ccc([N+](=O)[O-])cc1,?,i,5%,-13,21%,-8%
O=C(OCc1cnc(Cl)s1)c1ccccc1Cl,9%,.,5%,75,15%,-5%
CCOC(=O)c1ccc(NC2SC(=O)N(Cc3cccc(C(=O)O)c3)C2=O)cc1 (stereo not given),-18%[46.1 µM],-14%,12%[46.1 µM],35,.,-13%
CCN(CC)Cc1cc(C(C)=O)ccc1OCC(C)C,-2%,-11%,15%,40,-22%,-9%
Cc1cc(C(C)(C)C)oc1C(=O)N(CC(=O)NC1CCCC1)c1c(C)cccc1C,?,?,10µM*,-28,10µM*,?
CCc1ccc2nc(N(Cc3cccnc3)C(C)=O)sc2c1,13%[46.1 µM],-16%[7.34 µM],.,105,.,-7%[7.34 µM]
SMILES,LASV entry inh,Vaccinia mCherry,MARV entry inh,HCMV antiviral,HCV inhibitor,Vaccinia Venus
Cc1ccc(C)c(CN2C(=O)c3ccccc3S(=O)c3ccc(C(=O)NCc4ccccc4Cl)cc32)c1 (stereo not given),-5%[46.1 µM],-12%,?,-27,.,-14%
CCOC(=O)C1CCN(S(=O)(=O)c2c(Cl)ccc3nonc23)CC1,.,.,.,-113*,.,.
Cc1csc(NC(=O)Cc2coc3cc(C)c(C(C)C)cc23)n1,2.8µM*,.,4µM*,-89*,10µM*,-18%
COC(=O)c1cn(C(=O)c2ccc3c(c2)OCO3)c2ccccc12,.,-12%,.,108,.,-20%
O=C(Nc1ccc(Br)cc1)c1cccc(S(=O)(=O)Nc2cnc3ccccc3c2)c1,?,?,2.8µM*,-24,?,?
CC(C)CCNC(=O)CN1C(=O)CSc2ccc(S(=O)(=O)N3CCCCC3)cc21,5%[46.1 µM],-14%,.,-21,.,-15%
CO[C@H]1[C@H](NC(=O)c2ccsc2)c2ccccc2C12CCN(Cc1cc(Cl)ccc1O)CC2,.,-28%,.,.,.,-18%
Cc1ccc(C(c2ccccc2)c2c(C)[nH]c3ccccc23)s1 (stereo not given),4%[46.1 µM],-8%,.,-83*,.,1%
CN(C)c1cccc(C(=O)Nc2cccc(F)c2)c1,?,-4%,?,90,1%,-13%
Cc1cc(N)n2nc(C)c(-c3ccccc3)c2n1,?,.,25%,33,?,.
Cc1cc(-c2ccc(C(C)C)c(S(=O)(=O)N3CCN(c4ccccn4)CC3)c2)on1,.,.,.,0,11µM*,.
CCOc1ccc(NS(=O)(=O)c2cc(NC(=O)c3cccc(C)c3)ccc2Cl)cc1,16µM*,?,?,?,11µM*,13µM*
CN1CCN(C(CNC(=O)Nc2ccc(Cl)cc2)c2ccc(F)cc2)CC1 (stereo not given),.,.,.,-25,?,.
Nc1nonc1-c1nc2ccccc2n1Cc1cccc(Cl)c1,?,-12%,.,-4,.,-23%
Cc1cc(C)c(S(=O)(=O)c2ccc(Cl)cc2C)c(Cl)n1,-6%,i,-4%[46.1 µM],-20,?,4%
CC(C)N1CCc2c(sc(NC(=O)c3cc(-c4cccs4)nc4ccccc34)c2C(N)=O)C1,?,?,?,.,10µM*,?
CC1(c2ccc3ccccc3c2)NC(=O)N(CC(=O)N2CCC(C(N)=O)CC2)C1=O (stereo not given),?,i,8%[46.1 µM],-1,28%,0%
CCc1ccc(NC(=O)CSC2=Nc3ccccc3C3=NC(CCC(=O)NCc4ccco4)C(=O)N23)cc1 (stereo not given),8%[46.1 µM],i,.,-16,.,-16%
Cc1ccccc1-c1nc(-c2ccc(NC(=O)c3cccs3)cc2)no1,3%,-28%,?,14,14µM*,-25%
COc1ccc(-n2c(C)c3c(C)nnc(C)c3c2C)cc1OC,.,?,.,-60*,.,-26%
CCOc1ccccc1CN1C(=O)c2ccccc2C1C(=O)NC1CCCCCC1 (stereo not given),?,-3%,?,-5,.,-2%
Cc1ccc(-c2c[n+](CC(=O)Nc3c(C)cccc3C)c3n2CCC3)cc1,.,.,.,-68*,2%,.
